Screening data from PubChem.
Shown are actives, neighbours in structure and some others; about 3.5% of the full set was active somewhere.
TEAD-YAP inh – TEAD-YAP interaction inhibition, primary screen, TEAD-YAP interaction inhibitor project, luminescence, HEK-TIYL cells. TEAD-Gal4/YAP UAS-luciferase luminescence. inhibition, % at 9.12 µM. hit rate 1.4% among 640,000; in the data active = inhibition above about 32%;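 note: 0% = median of test compound wells and 100% = reference inhibitor wells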
FBW7 act – FBW7 E3 ligase activators, primary screen, biochemical, AlphaScreen, human. F-box/WD repeat-containing protein 7 (Homo sapiens), Q969H0. normalized activity (activation), % at 26.1 µM. hit rate 0.13% among 650,000. AlphaScreen FBW7–phospho-cyclin E peptide binding, activator screen. AID 1259310, 2017; in the data active = normalized activity above about 1.9%;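 note: purified mutant Fbw7 with reduced substrate affinity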
MITF inh – MITF inhibitors, primary screen, biochemical, AlphaScreen, human; Microphthalmia-associated transcription factor (Homo sapiens), O75030; AlphaScreen MITF homodimerization, bead proximity signal; inhibition, % at 2.6 µM; hit rate 0.91% among 650,000; in the data active = inhibition above about 50%;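 note: 0% = vehicle wells with protein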
GPR151 activ – activators of human GPR151, primary screen, cell-based, PathHunter beta-arrestin, luminescence; AID 1508602, 2020; activation, % at 11.2 µM; G-protein coupled receptor 151 (Homo sapiens), Q8TDV0; PathHunter beta-arrestin GPR151 cells; hit rate 1% among 650,000; in the data active = activation above about 4.9%;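 note: 0% = median of compound wells and 100% = cells with positive control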
Target sequence (Q8TDV0 whole entry, looked up): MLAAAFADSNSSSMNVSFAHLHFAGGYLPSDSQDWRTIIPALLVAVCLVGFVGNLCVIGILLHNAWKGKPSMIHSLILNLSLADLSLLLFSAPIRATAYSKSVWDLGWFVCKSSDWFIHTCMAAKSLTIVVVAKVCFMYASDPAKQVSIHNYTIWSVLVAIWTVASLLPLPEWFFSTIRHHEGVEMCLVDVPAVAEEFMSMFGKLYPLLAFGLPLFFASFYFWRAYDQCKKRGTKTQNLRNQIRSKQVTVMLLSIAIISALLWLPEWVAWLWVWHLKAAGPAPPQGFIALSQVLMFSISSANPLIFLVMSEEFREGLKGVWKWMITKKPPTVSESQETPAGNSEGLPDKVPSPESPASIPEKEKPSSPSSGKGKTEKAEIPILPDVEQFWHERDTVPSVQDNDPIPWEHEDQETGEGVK
The depositor's hits bear a star.

SMILES | TEAD-YAP inh | FBW7 act | MITF inh | GPR151 activ
CCCNc1nc(Nc2ccccc2)nc2c1ncn2-c1ccccc1 | -5.5 | -0.1 | -7.5 | -0.8
O=C(NNC(=O)C1CCCCC1)c1cnccn1 | -2.7 | -0.5 | 13.0 | -0.4
CCCNC(=O)CCC(=O)Nc1ncc(-c2ccc(C)cc2)n1C | 93.2* | 0.2 | -1.4 | -0.8
COc1cc([N+](=O)[O-])ccc1N/C=C/C(=O)c1cccs1 | 79.6* | 0.5 | 5.8 | -4.0
CC1CCCCC12NC(=O)N(CC(=O)Nc1ccc(F)c(F)c1F)C2=O (centres undefined) | 9.0 | 0.1 | -0.7 | 3.3
COC(CNc1cc(-c2ccccc2)nc(-c2ccccn2)n1)OC | 48.1* | -0.6 | 12.2 | 0.8
CCN(Cc1ccccc1)c1ccc(/C=N/Nc2ncnc(N)c2[N+](=O)[O-])cc1 | 37.1* | -0.5 | 12.2 | -3.7
CC(Nc1cc(N2CCN(S(=O)(=O)Cc3ccccc3)CC2)ccc1[N+](=O)[O-])c1ccccc1 (centres undefined) | -5.1 | -0.2 | -17.5 | -0.9
Oc1c(C(Nc2ccccn2)c2ccc(F)cc2)ccc2cccnc12 (centres undefined) | 69.9* | -1.9 | 8.9 | 0.3
COc1cccc(CC2=NOC(C(=O)NCC(C)(C)CO)C2)c1 (centres undefined) | 0.9 | 0.0 | 0.0 | 0.4
CCc1ccccc1NC(=O)c1ccc(NCc2ccccc2OC)c([N+](=O)[O-])c1 | 43.0* | 0.0 | 4.2 | 0.0
O=C1N(Cc2cccnc2)C[C@@H]2C[C@@H](c3ccc(Oc4ncccn4)cc3)N3CCC[C@@]123 | 1.2 | 0.0 | 5.3 | 0.4
CCN(CC)C(=O)CN(c1ccccc1OC)S(=O)(=O)c1ccccc1C(F)(F)F | 3.9 | 0.0 | -5.9 | -1.9
CC1=CC(C)(C)N(S(=O)(=O)c2ccc(Cl)cc2)c2ccccc21 | 55.0* | -0.2 | 0.6 | 0.2
COc1ccccc1OC(=O)/C=C/c1ccccc1 | 14.1 | 0.2 | 0.9 | 0.7
CCOc1ccccc1/C=N\NC(=O)CCn1cnc2ccccc21 | 2.0 | -0.1 | 5.0 | 1.4
CSc1ccc(CN2CCN(S(C)(=O)=O)CC2)cc1 | 47.4* | 0.1 | -5.4 | -1.0
Cc1cc(NC(c2cccc(Br)c2)c2ccc3cccnc3c2O)no1 (centres undefined) | 84.0* | -1.0 | 16.9 | 4.1
Oc1oc(-c2ccccc2Br)nc1C=Nc1ccc(Br)cc1 | -1.4 | 0.0 | -2.6 | 1.3
CCc1c(-c2ccccc2)n(CC(O)c2ccccc2)c2nc3c(c(=O)n(C)c(=O)n3C)n12 (centres undefined) | 38.9* | -0.1 | 10.0 | 3.1
O=S(=O)(c1ccc(Cl)s1)N1CCCCCC1 | 5.2 | 0.0 | -8.2 | -1.4
O=C1Nc2cc(C(=O)N3CCN(c4ccccn4)CC3)ccc2NC1CSCc1ccccc1F (centres undefined) | -15.4 | 0.1 | -8.3 | -1.0
CCOC(=O)c1cnn(-c2nnc(-c3ccc(C)cc3)c3ccccc23)c1N | -8.0 | 0.2 | -2.9 | -0.8
CCOC(=O)c1c(CNC(C)=O)n(CC(=O)OC)c2cc(Br)c(OC)cc12 | 3.0 | -0.1 | -8.0 | -1.6
Oc1ccc(CCNc2nc(Nc3ccc4ncccc4c3)nc3c2ncn3-c2ccsc2)cc1 | 56.1* | -0.2 | 1.6 | -1.5
SMILES | TEAD-YAP inh | FBW7 act | MITF inh | GPR151 activ
O=C1NC(=S)S/C1=C/c1ccsc1 | 10.4 | 1.1 | 5.5 | 0.8
NNC(=S)NCCc1ccc(Cl)cc1 | 12.6 | 0.0 | 4.6 | 0.0
CCOC(=O)c1[nH]c(/C=N/NC(=O)c2ccncc2)c(C(=O)OCC)c1C | 59.9* | -0.3 | -15.3 | -0.1
c1n[nH]c(Sc2ncnc3sc4c(c23)CCCC4)n1 | 4.3 | -0.1 | 11.3 | -0.5
CCOC(=O)c1cccc(NC(=O)C(CCSC)NC(=O)C2CCC(C)CC2)c1 (centres undefined) | -4.9 | 0.1 | -4.6 | -0.2
COc1ccc(Cl)cc1NC(=O)COc1ccc(S(=O)(=O)NC(C)C)cc1 | 0.7 | -0.1 | 13.4 | -0.8
COC(=O)c1sc(NC(=O)c2sc3ccccc3c2Cl)nc1C | -58.5 | 0.1 | 28.2 | 1.8
Cc1cc(-c2nnc(CCC(=O)NCCN3CCC(c4ccccc4C)C3)o2)no1 (centres undefined) | -4.1 | -0.1 | -0.8 | 0.0
COC(=O)c1cc(-c2c(C)nn(-c3ccccc3)c2C)n[nH]1 | -21.3 | -0.2 | -13.4 | -0.3
